Measured values published in PubChem BioAssay (NCI).
Compounds without any hit were thinned out: in the full panel of roughly 83,000, 20% have a hit.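 A percent growth of 40 corresponds to 60% growth inhibition; 0 means no net growth; -100 means all cells died. Active threshold: below 10.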 Calls of active or inactive are those of the source.

Assays:
Assay in all cases: NCI-60 one-dose screen, 48 h (100 = growth as untreated, 0 = no growth, -100 = all killed)
DU-145 prostate = conditions: 10 µM unless noted
K-562 leukemia = conditions: 10 µM unless noted
MALME-3M melanoma = conditions: 10 µM unless noted
MDA-MB-231 breast = conditions: 10 µM unless noted
RXF 393 renal = conditions: 10 µM unless noted
SF-268 CNS = conditions: 10 µM unless noted
SF-295 CNS = conditions: 10 µM unless noted
SF-539 CNS = conditions: 10 µM unless noted
UACC-257 melanoma = conditions: 10 µM unless noted
M14 melanoma = conditions: 10 µM unless noted
HCT-15 colon = conditions: 10 µM unless noted
HT29 colon = conditions: 10 µM unless noted
SNB-75 CNS = conditions: 10 µM unless noted
SNB-19 CNS = conditions: 10 µM unless noted
U251 CNS = conditions: 10 µM unless noted
PC-3 prostate = conditions: 10 µM unless noted
SK-MEL-5 melanoma = conditions: 10 µM unless noted
UACC-62 melanoma = conditions: 10 µM unless noted
LOX IMVI melanoma = conditions: 10 µM
SK-MEL-28 melanoma = conditions: 10 µM unless noted

Measured: growth

Cc1cc2c(C(C)C)c(O)c(O)c(C=Nc3ccccc3[N+](=O)[O-])c2c(O)c1-c1c(C)cc2c(C(C)C)c(O)c(O)c(C=Nc3ccccc3[N+](=O)[O-])c2c1O
inactive: DU-145 prostate 94.6% | K-562 leukemia 34.9% | MALME-3M melanoma 93.5% | MDA-MB-231 breast 74.4% | RXF 393 renal 83.2% | SF-268 CNS 73.5% | SF-295 CNS 82% | SF-539 CNS 97.2% | UACC-257 melanoma 92.6% | M14 melanoma 88% | HCT-15 colon 80.2% | HT29 colon 93% | SNB-75 CNS 78% | SNB-19 CNS 43.9% | U251 CNS 54.2% | PC-3 prostate 65.1% | SK-MEL-5 melanoma 96.2% | UACC-62 melanoma 96.5% | LOX IMVI melanoma 81.3% | SK-MEL-28 melanoma 98.3%

COC1CC(OC(=O)c2ccc([N+](=O)[O-])cc2)C(COC(=O)c2ccc([N+](=O)[O-])cc2)O1 (stereo not given)
inactive: DU-145 prostate 119% | K-562 leukemia 107% | MALME-3M melanoma 140% | MDA-MB-231 breast 105% | RXF 393 renal 103% | SF-268 CNS 112% | SF-295 CNS 94.5% | SF-539 CNS 105% | UACC-257 melanoma 91.9% | M14 melanoma 110% | HCT-15 colon 100% | HT29 colon 121% | SNB-75 CNS 87.3% | SNB-19 CNS 101% | U251 CNS 97.2% | PC-3 prostate 89.8% | SK-MEL-5 melanoma 95.7% | UACC-62 melanoma 98.1% | LOX IMVI melanoma 103% | SK-MEL-28 melanoma 101%

COc1nc(Nc2cccc(C(F)(F)F)c2)nc(OC)n1
inactive: DU-145 prostate 105% | K-562 leukemia 87% | MALME-3M melanoma 116% | MDA-MB-231 breast 90.7% | RXF 393 renal 102% | SF-268 CNS 98.4% | SF-295 CNS 88.4% | SF-539 CNS 98% | UACC-257 melanoma 121% | M14 melanoma 113% | HCT-15 colon 103% | HT29 colon 96.1% | SNB-75 CNS 84.3% | SNB-19 CNS 101% | U251 CNS 89.4% | PC-3 prostate 98.7% | SK-MEL-5 melanoma 94% | UACC-62 melanoma 103% | LOX IMVI melanoma 107% | SK-MEL-28 melanoma 109%

CC(C)c1ncc([N+](=O)[O-])n1C
inactive: DU-145 prostate 122% | K-562 leukemia 123% | MALME-3M melanoma 129% | MDA-MB-231 breast 118% | RXF 393 renal 115% | SF-268 CNS 121% | SF-295 CNS 127% | SF-539 CNS 98.2% | UACC-257 melanoma 97.2% | M14 melanoma 103% | HCT-15 colon 101% | HT29 colon 108% | SNB-75 CNS 116% | SNB-19 CNS 111% | U251 CNS 104% | PC-3 prostate 102% | SK-MEL-5 melanoma 114% | UACC-62 melanoma 107% | LOX IMVI melanoma 108% | SK-MEL-28 melanoma 119%

CCOC(=O)c1ccc(NC(=O)Nc2nccs2)cc1
active: DU-145 prostate -26.3% | K-562 leukemia -3.89% | MDA-MB-231 breast 8.88% | RXF 393 renal -21.2% | SF-268 CNS 0.081% | SF-295 CNS 9.16% | SF-539 CNS -50.1% | M14 melanoma 4.57% | HCT-15 colon 4.65% | HT29 colon -25.6% | SK-MEL-5 melanoma -67.3%
inactive: MALME-3M melanoma 39.4% | UACC-257 melanoma 45.5% | SNB-75 CNS 61.5% | SNB-19 CNS 11.6% | U251 CNS 12.5% | PC-3 prostate 22.8% | UACC-62 melanoma 31.8% | LOX IMVI melanoma 11.9% | SK-MEL-28 melanoma 40.9%

Cc1cc(C(=O)c2ccccc2)cc(C)c1O
inactive: DU-145 prostate 113% | K-562 leukemia 94.7% | MALME-3M melanoma 94.1% | MDA-MB-231 breast 124% | RXF 393 renal 116% | SF-268 CNS 102% | SF-295 CNS 107% | SF-539 CNS 90.4% | UACC-257 melanoma 115% | M14 melanoma 103% | HCT-15 colon 96.4% | HT29 colon 113% | SNB-75 CNS 87.8% | SNB-19 CNS 120% | U251 CNS 98.1% | PC-3 prostate 93.5% | SK-MEL-5 melanoma 104% | UACC-62 melanoma 108% | LOX IMVI melanoma 92.1% | SK-MEL-28 melanoma 115%

C=CCN1CCCC1=O
inactive: DU-145 prostate 114% | K-562 leukemia 86.7% | MALME-3M melanoma 96.9% | MDA-MB-231 breast 94.7% | RXF 393 renal 128% | SF-268 CNS 108% | SF-295 CNS 98.3% | SF-539 CNS 93% | UACC-257 melanoma 119% | M14 melanoma 98.8% | HCT-15 colon 104% | HT29 colon 96.3% | SNB-75 CNS 70.2% | SNB-19 CNS 93.1% | U251 CNS 102% | PC-3 prostate 94.6% | SK-MEL-5 melanoma 101% | UACC-62 melanoma 86.1% | LOX IMVI melanoma 108% | SK-MEL-28 melanoma 108%

Cc1cc(NC(=O)c2ccccc2)c(Cl)cc1N
inactive: DU-145 prostate 126% | K-562 leukemia 98.8% | MALME-3M melanoma 103% | MDA-MB-231 breast 96% | RXF 393 renal 124% | SF-268 CNS 114% | SF-295 CNS 94% | SF-539 CNS 95.5% | UACC-257 melanoma 100% | M14 melanoma 95.8% | HCT-15 colon 100% | HT29 colon 102% | SNB-75 CNS 100% | SNB-19 CNS 93.9% | U251 CNS 102% | PC-3 prostate 108% | SK-MEL-5 melanoma 97.5% | UACC-62 melanoma 89.8% | LOX IMVI melanoma 97.6% | SK-MEL-28 melanoma 124%

ClCC(Cl)C1CCC(Cl)C(Cl)C1 (stereo not given)
inactive: DU-145 prostate 102% | K-562 leukemia 105% | MALME-3M melanoma 99.5% | MDA-MB-231 breast 113% | RXF 393 renal 125% | SF-268 CNS 98.1% | SF-295 CNS 95.9% | SF-539 CNS 96.6% | UACC-257 melanoma 101% | M14 melanoma 101% | HCT-15 colon 99% | HT29 colon 103% | SNB-75 CNS 89.6% | SNB-19 CNS 99.8% | U251 CNS 99.6% | PC-3 prostate 102% | SK-MEL-5 melanoma 105% | UACC-62 melanoma 103% | LOX IMVI melanoma 95.9% | SK-MEL-28 melanoma 103%

COc1cc(C(=O)N2CCN(c3ccccc3)CC2)c2ccccc2n1
inactive: K-562 leukemia 16.5% | MALME-3M melanoma 54.6% | SF-268 CNS 42.9% | UACC-257 melanoma 51.1% | HCT-15 colon 18.3% | SNB-75 CNS 20.9% | SNB-19 CNS 28.4% | U251 CNS 11.1% | PC-3 prostate 35.5% | SK-MEL-5 melanoma 16.8% | UACC-62 melanoma 32.6% | LOX IMVI melanoma 16.5% | SK-MEL-28 melanoma 54.6%
active: DU-145 prostate 1.57% | MDA-MB-231 breast 5.71% | RXF 393 renal -39.8% | SF-295 CNS 7.61% | SF-539 CNS -4.8% | M14 melanoma 0.444% | HT29 colon -19%

C=C1C(=O)C2CCC1C2 (stereo not given)
inactive: DU-145 prostate 98.4% | K-562 leukemia 92.6% | MALME-3M melanoma 93.6% | MDA-MB-231 breast 103% | RXF 393 renal 112% | SF-268 CNS 88.9% | SF-295 CNS 102% | SF-539 CNS 105% | UACC-257 melanoma 105% | M14 melanoma 96.5% | HCT-15 colon 99.8% | HT29 colon 102% | SNB-75 CNS 103% | SNB-19 CNS 107% | U251 CNS 109% | PC-3 prostate 105% | SK-MEL-5 melanoma 105% | UACC-62 melanoma 108% | LOX IMVI melanoma 106% | SK-MEL-28 melanoma 119%

Oc1cccc(CNC2CCCCC2)c1
inactive: DU-145 prostate 119% | K-562 leukemia 101% | MALME-3M melanoma 129% | MDA-MB-231 breast 102% | RXF 393 renal 114% | SF-268 CNS 103% | SF-295 CNS 120% | SF-539 CNS 106% | UACC-257 melanoma 119% | M14 melanoma 99.9% | HCT-15 colon 105% | HT29 colon 100% | SNB-75 CNS 90.4% | SNB-19 CNS 95% | U251 CNS 106% | PC-3 prostate 99.8% | SK-MEL-5 melanoma 103% | UACC-62 melanoma 96.5% | LOX IMVI melanoma 113% | SK-MEL-28 melanoma 110%

Nc1ncc([N+](=O)[O-])cn1
inactive: DU-145 prostate 104% | K-562 leukemia 108% | MALME-3M melanoma 103% | MDA-MB-231 breast 98.4% | RXF 393 renal 110% | SF-268 CNS 98.4% | SF-295 CNS 105% | SF-539 CNS 105% | UACC-257 melanoma 84.7% | M14 melanoma 100% | HCT-15 colon 108% | HT29 colon 81.2% | SNB-75 CNS 99.1% | SNB-19 CNS 95.6% | U251 CNS 96.2% | PC-3 prostate 88.7% | SK-MEL-5 melanoma 94.6% | UACC-62 melanoma 98.9% | LOX IMVI melanoma 99.7% | SK-MEL-28 melanoma 103%

Cc1c(-c2ccc(C3CCCCC3)cc2)nc2ccc(F)cc2c1C(=O)O
active: SF-295 CNS 2.98% | LOX IMVI melanoma 8.7%
inactive: DU-145 prostate 39.3% | K-562 leukemia 22.9% | MALME-3M melanoma 62.1% | MDA-MB-231 breast 62.7% | RXF 393 renal 74.1% | SF-268 CNS 42.8% | SF-539 CNS 37.1% | UACC-257 melanoma 65.2% | M14 melanoma 47.9% | HCT-15 colon 25.1% | HT29 colon 31.6% | SNB-75 CNS 62.7% | SNB-19 CNS 61.7% | U251 CNS 44.2% | PC-3 prostate 44.9% | SK-MEL-5 melanoma 32.9% | UACC-62 melanoma 43.3% | SK-MEL-28 melanoma 60.8%

COc1ccc(Nc2cc(Cl)ccc2C(=O)O)cn1
inactive: DU-145 prostate 110% | K-562 leukemia 100% | MALME-3M melanoma 157% | MDA-MB-231 breast 109% | RXF 393 renal 126% | SF-268 CNS 103% | SF-295 CNS 138% | SF-539 CNS 105% | UACC-257 melanoma 40.3% | M14 melanoma 102% | HCT-15 colon 106% | HT29 colon 106% | SNB-75 CNS 99.4% | SNB-19 CNS 96.5% | U251 CNS 105% | PC-3 prostate 99% | SK-MEL-5 melanoma 114% | UACC-62 melanoma 96.3% | LOX IMVI melanoma 98.1% | SK-MEL-28 melanoma 98.8%

C=C(OC(C)=O)c1ccccc1
inactive: DU-145 prostate 113% | K-562 leukemia 83% | MALME-3M melanoma 108% | MDA-MB-231 breast 103% | RXF 393 renal 113% | SF-268 CNS 102% | SF-295 CNS 105% | SF-539 CNS 108% | UACC-257 melanoma 83.7% | M14 melanoma 97.3% | HCT-15 colon 114% | HT29 colon 98.4% | SNB-75 CNS 98% | SNB-19 CNS 106% | U251 CNS 89.8% | PC-3 prostate 79.4% | SK-MEL-5 melanoma 101% | UACC-62 melanoma 97% | LOX IMVI melanoma 94.4% | SK-MEL-28 melanoma 118%
